These results are taken from PubChem BioAssay (NCI).

Structures are written as SMILES. Compounds without any hit were thinned out: in the full panel of roughly 83,000, 20% have a hit.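 Interpretation: 100, growth as untreated; towards 0, rising growth inhibition; 0, no net growth; 0 to -100, cell death. Compounds scoring below 10 were considered active.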 Active and inactive are the calls of the source.

This assay relates to HCT-15 colon. Nature of the assay: NCI-60 one-dose screen, 48 h (100 = growth as untreated, 0 = no growth, -100 = all killed). Particulars: 10 µM unless noted.
In the case of `Cn1cc(-c2csc(-c3ccc(Cl)cc3)n2)c2cccnc21`, the growth was -31.9% [100 µM] (active).
To `COc1cc(-c2nc(SCCC(C)C)nc(Nc3ccccc3Cl)c2C#N)cc(OC)c1OC` belongs 93% (inactive).
To `CCn1c(=S)[nH]c2c(=O)n(C)c(=O)n(C)c21` belongs 101% (inactive); to `c1ccc(CNc2c3ccccc3nc3ccccc23)cc1`, 24.6% (inactive).
For `COCCn1c(-c2csc(-c3cn(C)c4ccc(OC)cc34)n2)cc2cccnc21`, the growth is 7.45% (active).
The figure for `CCOC(=O)CSc1ncnc2c1c(-c1ccccc1)c(-c1ccccc1)n2-c1ccc(C)cc1` is 106% (inactive); for `COc1cc2oc(-c3cccc(NC(=O)c4cccc(Br)c4)c3)cc(=O)c2c(OC)c1OC` it is 31.3% (inactive); for `Cc1ccc(Cl)cc1Nc1nc(C(F)(F)F)ccc1C(=O)N/N=C/c1cccnc1` it is 19.2% (inactive).
On to `Cn1c(=O)c2c(nc(NC3=NS(=O)(=O)c4ccccc43)n2CC(=O)N2CCc3ccccc32)n(C)c1=O`, for which the growth was 101% (inactive).
For `Cc1cccc(Cl)c1NC(=O)c1ccc2nc(NC(=O)NCCN(C)C)sc2c1`, the growth was 99.3% (inactive).
The figure for `CCOC(=O)c1c(C)nc2c(c1N)CC(=O)N2Cc1cc(F)cc(Cl)c1` is 80.5% (inactive).
To `COC(C(=O)[C@@H](O)[C@@H](C)O)[C@@H]1Cc2cc3cc(O[C@H]4C[C@@H](O[C@H]5C[C@@H](O)[C@H](O)C(C)O5)[C@H](O)C(C)O4)cc(O)c3c(O)c2C(=O)[C@H]1O[C@H]1C[C@@H](O[C@H]2C[C@@H](O[C@H]3C[C@@H](OC)[C@H](O)C(C)O3)[C@@H](O)C(C)O2)[C@H](O)C(C)O1` (stereo partly drawn) belongs 102% (inactive); to `CN([O-])c1nc(N(C)[O-])nc(N2CCOCC2)n1.CN([O-])c1nc(N(C)[OH2+])nc(N2CCOCC2)n1.[Fe+3]`, 104% [100 µM] (inactive).
The figure for `CCOP(=O)(OCC)c1nc(-c2ccccc2)oc1NCc1cccnc1` is 107% (inactive); for `CCn1c(SCC(=O)c2ccc(Br)cc2)nnc1-c1ccncc1` it is 106% (inactive); for `CCCCNc1ccc(C#N)c(OCCN(CC)CC)c1` it is 102% (inactive).
With `N#Cc1c(-c2ccc(Cl)cc2)nc(NN=Cc2cccc(O)c2)nc1N1CCOCC1`, the growth was 44.7% (inactive).
For the compound `CS(=O)(=O)Nc1cc(-c2ccc3ncnc(Nc4c(Cl)ccc5c4OCO5)c3c2)cnc1Cl`, the growth was -18% (active).
The figure for `Fc1cccc(CNc2c3ccccc3nc3ccccc23)c1F` is 39.5% (inactive); for `COC(=O)CNC(=O)[C@H](Cc1ccccc1)NCc1ccncc1` it is 101% (inactive); for `O=C(NCCCN1CCOCC1)c1cccc(N2C(=O)/C(=C/c3ccc(F)cc3)SC2=S)c1` it is 99.8% (inactive).
`O=[N+]([O-])/C(=C/C=C/c1ccccc1)c1ccccc1`: the growth was 10.8% (inactive).
The figure for `Cn1cc(-c2csc(-c3c[nH]c4ccc(Br)cc34)n2)c2cnccc21` is -78.9% (active).
The figure for `C=C(C)[C@@H]1CC[C@]2(C(=O)N3CCN(C)CC3)CC[C@]3(C)[C@H](CC[C@@H]4[C@@]5(C)CC(=C/c6ccncc6)/C(=N/O)C(C)(C)[C@@H]5CC[C@]43C)[C@@H]12` is 65.5% (inactive); for `COc1cc(N2C(=O)[C@H](O)C2c2ccc(SC)cc2)cc(OC)c1OC` (stereo partly drawn) it is 12.8% (inactive).
The figure for `CCCCC(=O)c1ccco1` is 102% (inactive); for `C=C(C)[C@@H]1CC[C@]2(C)[C@H](CC=C3[C@@H]4[C@H](C)[C@@H](C)CC[C@]4(CO)CC[C@]32C)[C@@]1(C)CCCN` it is -39.1% (active).
Take `COc1ccc2[nH]cc(-c3nc(-c4c[nH]c5ccncc45)cs3)c2c1`: the growth is -10.2% (active).
Take `Oc1ccc(CN2CCC(N3CCCCC3)CC2)c2cccnc12`: the growth is 18% (inactive).
The figure for `CC(C)(C)c1cc(-c2nc3ccc(N4CCN(S(C)(=O)=O)CC4)cc3[nH]2)cc(C(C)(C)C)c1O` is 69.2% (inactive); for `COc1ccc2c(c1)c(-c1noc(C(=O)c3cn(C)c4ccc(Br)cc34)n1)cn2C` it is 113% (inactive); for `C[C@H](NC(=O)[C@@H](C)N)[C@H](Oc1ccc2c(cnn2-c2ccc(F)cc2)c1)c1ccc2c(c1)OCCO2` it is 34% (inactive).
To `C=C(C)[C@@H]1CC[C@]2(C(=O)O)CC[C@]3(C)[C@H](CC[C@@H]4[C@@]5(C)C[C@@H](Cc6cn(CCO[C@@H]7O[C@H](COC(C)=O)[C@H](OC(C)=O)[C@H](OC(C)=O)[C@H]7OC(C)=O)nn6)[C@H](O)C(C)(C)[C@@H]5CC[C@]43C)[C@@H]12` belongs 70.1% (inactive).
